This is a sample that favours compounds with a hit; in the whole collection about 8% have one here.
RORg inh = ROR gamma (mouse) transcription inhibition. Drosophila S2 Gal4-RORgamma UAS-luciferase reporter, 20 h. P51450. 310,000 tested, 5.4% active. Potency, µM (doses to about 53.6 µM), usual class: inhibitors; also: nearly all actives have a fitted effect of over 60% in size
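A Gal4/UAS one-hybrid system in insect cells: metallothionein-promoter Gal4–ROR gamma fusion plus Photinus luciferase reporter. Copper sulfate 700 uM final, 20 hr ambient incubation, luminescent detection after 10 min with reagent.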
TSHR antag = human thyrotropin receptor antagonism. 330,000 tested, 0.2% active. AID 504810. P16473. TSHR-expressing cells, TSH-stimulated cAMP HTRF, 2 h; hits give low values. activity change, negative = inhibition, % at 11.5 µM;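 active = activity change below a set negative limit, meaning inhibition stronger than a set level, cut at about -70% in these data; inconclusive = activity change between two set negative limits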
Target sequence (P16473 whole entry, looked up): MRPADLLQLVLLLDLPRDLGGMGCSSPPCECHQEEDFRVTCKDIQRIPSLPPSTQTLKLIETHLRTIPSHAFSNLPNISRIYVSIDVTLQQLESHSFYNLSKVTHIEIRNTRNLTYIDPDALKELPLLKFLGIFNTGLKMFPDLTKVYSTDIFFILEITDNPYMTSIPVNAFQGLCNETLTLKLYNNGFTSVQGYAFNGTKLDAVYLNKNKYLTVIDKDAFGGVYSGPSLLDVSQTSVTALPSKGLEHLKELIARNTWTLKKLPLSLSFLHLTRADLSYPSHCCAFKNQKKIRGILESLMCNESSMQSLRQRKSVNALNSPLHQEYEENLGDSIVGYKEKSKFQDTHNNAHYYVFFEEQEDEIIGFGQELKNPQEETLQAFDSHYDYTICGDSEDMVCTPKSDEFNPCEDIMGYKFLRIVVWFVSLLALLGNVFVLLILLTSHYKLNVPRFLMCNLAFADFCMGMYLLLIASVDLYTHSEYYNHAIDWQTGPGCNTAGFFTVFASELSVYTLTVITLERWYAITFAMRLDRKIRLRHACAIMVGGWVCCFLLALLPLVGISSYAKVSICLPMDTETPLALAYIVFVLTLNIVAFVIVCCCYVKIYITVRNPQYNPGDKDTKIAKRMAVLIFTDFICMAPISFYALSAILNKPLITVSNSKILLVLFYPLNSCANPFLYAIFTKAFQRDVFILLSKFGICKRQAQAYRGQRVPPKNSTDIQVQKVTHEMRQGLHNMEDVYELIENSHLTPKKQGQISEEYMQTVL
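Freshly harvested TSHR cells receive pin-tooled compound, then EC80 TSH at 4nM final. After 2 hours at 37 deg C, antibody in lysis buffer and cAMP-d2 are added; 30 minutes at ambient temperature precede the HTRF read.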
ELG1 repair inh = ELG1-dependent DNA repair inhibition. HEK293T ELG1-luciferase reporter, luminescence, 16 h; DNA damage induced by 5-fluorouridine. Potency, µM (titrated, usually from 46.1 µM), most hits filed as inhibitors. 330,000 tested, 2.3% active; also: nearly all actives have a fitted effect of over 55% in size
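Overnight (16 hr) co-exposure of 2,000 cells/well to 5-fluorouridine and compound at 37 °C preceded detection. Luciferase was quantified via ONE-Glo luminescence; loss of signal denotes inhibition.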
FBPA coupling cs = coupling enzyme interference in Giardia aldolase counter-screen; coupling enzyme system counterscreen, AmpLite Red fluorescence; activity change, negative = inhibition, % at 58.2 µM, hits read low; 290,000 tested, 0.67% active; AID 2472; in the data active = activity change below about -30%
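Counterscreen lacking aldolase: glyceraldehyde-3-phosphate coupling-enzyme reagent preincubated 10 min at RT with compound (at 57.5 uM final), then substrate/coupling system with AmpLite Red added; fluorescence read at 525/598 nm after 20 min RT.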
Gal4-VP16 FLuc = Gal4-VP16 reporter inhibition counter-screen | 310,000 tested, 3.5% active | Drosophila S2 Gal4-VP16 UAS-luciferase, luminescence, 20 h | Potency, µM (highest dose often 53.6 µM), usual class: inhibitors;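 also: Gal4-VP16 expression switched on by copper sulfate through the metallothionein promoter; nearly all actives have a fitted effect of over 50% in size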
Numbers stand for hits; . = inactive; ? = inconclusive; / = not tested or not shown; ! = not confirmed by another sample. Unless noted, calls follow the shape of the dose curve; as a rule, active = well fitted curve in the direction sought with a large enough effect; inconclusive = small, poorly fitted or top-dose-only effect, or another doubt; inactive = no such curve, though single readings can be large; an effect the other way counts as inactive or inconclusive.

SMILES	RORg inh	TSHR antag	ELG1 repair inh	FBPA coupling cs	Gal4-VP16 FLuc
COCCN(CCOC)C(=O)CSc1ccc(S(=O)(=O)N2CCN(C)CC2)cn1	/	.	.	/	/
O=C(Cn1cc(C(F)(F)F)ccc1=O)N1CCc2ccccc21	/	.	.	/	/
Oc1ccc(N=Nc2ccc3c(c2)OCCO3)c2ncccc12	0.316µM	.	.	.	0.398µM
CNC(=S)N/N=C/c1cc(C)ccc1C	2.24µM	.	.	.	5.01µM
Cc1cc(N2CCOCC2)n2ncc(-c3ccccc3)c2n1	?	.	?	.	12.6µM
Cc1ccc2cccc(OCc3ccccc3)c2n1	14.1µM	.	.	.	.
COc1ccc(Cl)cc1NC(=S)NCc1ccco1	17.8µM	.	.	.	?
S=C(NCc1ccccc1)N1CCN(c2cccc(Cl)c2)CC1	?	.	?	.	.
Cc1ccccc1/C=C/C(=O)c1ccc([N+](=O)[O-])o1	/	-79.5	?	/	/
COc1cccc(C2C(C(C)=O)=C(O)C(=O)N2CCc2c[nH]c3ccccc23)c1 (stereo unspecified)	112µM	.	.	.	.
COC(=O)C1=C(C(=O)OC)[C@@H]2N(C)c3ccccc3[C@@]23C[C@@H](C(=O)OC)N(C(=O)c2cccs2)C3=N1	.	.	.	.	.
Cc1c(NN=C(C#N)C#N)c(=O)n(-c2ccccc2)n1C	?	.	5.8µM	.	?
Cc1cc(C)nc(SCCCNCc2ccc(Br)cc2)n1	?	.	?	.	?
CN1C(=O)/C(=C/c2ccccc2OCc2ccccc2F)NC1=S	1.6µM	.	.	.	.
Cc1nn(-c2ccccc2)c2c1C1(C(=O)N3c4c(cccc41)C(C)CC3(C)C)C(C#N)=C(N)O2 (stereo unspecified)	.	.	.	-59	.
CC[C@H]1[C@@H]2C=C[C@@H]3[C@H]4C/C=C\C(=O)NCCC[C@@H]5NC(=O)C(=C5O)C(=O)CC[C@@H]4C[C@@H]3[C@H]2C[C@H]1C	2.2µM	/	/	.	.
COCCN1CCn2c(nc3cc(NC(C)=O)ccc32)C1	.	.	?	.	.
CCOC(=O)C(C(=O)OCC)C(Nc1cccc(Br)c1)c1ccccc1 (stereo unspecified)	11.2µM	.	?	.	?
O=C(N1CCCC1)N1CCN(S(=O)(=O)c2ccccc2)CC1	.	.	.	.	.
Cc1ccc(CS(=O)(=O)c2ncc(Cl)c(C(=O)Nc3ccc(OC(F)F)cc3)n2)cc1	.	?	?	/	?
OCCNc1nc(-c2ccccc2)c2ccccc2n1	.	.	.	.	.
CC1CCCCC1NC(=O)CCS(=O)(=O)c1cc2c(cc1Cl)NC(=O)CO2 (stereo unspecified)	.	.	.	.	.
O=C(O)c1ccc(/C=C/c2ccc3cccc(O)c3n2)cc1	2.8µM	.	?	.	0.56µM
CCOc1nc(C)cc(C)c1S(=O)(=O)c1cccc(Cl)c1	.	.	.	.	.
CCOC(=O)Cc1csc(N/N=C\c2ccccc2OC)n1	.	.	.	.	.
SMILES	RORg inh	TSHR antag	ELG1 repair inh	FBPA coupling cs	Gal4-VP16 FLuc
CCN(CC(=O)Nc1c(F)cccc1F)C(=O)c1ccc(NC(=O)CC2SC(N3CCCC3)=NC2=O)cc1 (stereo unspecified)	/	.	?	/	/
COC(=O)C1=C(C)N=C2SC(C#N)=C(N)N2C1c1ccc(OCc2ccccc2)cc1 (stereo unspecified)	.	.	.	.	.
O=C(CCCn1cncn1)N1CCCC(Nc2ccc(F)cc2)C1 (stereo unspecified)	.	.	.	/	.
COCCn1c(SCC(=O)N(C)c2ccccc2)nc2c([nH]c3ccccc32)c1=O	.	.	?	.	.
CN1CCN(c2ccc(S(=O)(=O)N3CCCCC3)cc2NC(=O)CSCc2ccccc2)CC1	.	.	.	.	.
O=C(Cn1cnc([N+](=O)[O-])c1)c1ccc(F)cc1	/	.	?	/	/
O=C(CCN1CCc2ccccc21)c1ccc2c(c1)OCCO2	.	.	?	.	11.2µM
CN(C)C(=S)NC(=O)C12CC3CC(C)(CC(C)(C3)C1)C2	5µM	.	.	.	22µM
CCCCCCSc1ccc([C@H]2N[C@@](CC(C)C)(C(=O)OC)[C@H]3C(=O)N(C)C(=O)[C@@H]23)cc1OC	/	.	?	/	/
S=C(Nc1ccccc1Cl)N1CCN(c2ccccn2)CC1	.	.	.	.	.
O=C(CCN1CCCCCC1)Nc1ccc2c(c1)OCCO2	.	.	.	.	.
O=C(Nc1ccc2nc(-c3ccccn3)c(-c3ccccn3)nc2c1)N1CCOCC1	.	.	.	.	.
CN(C)c1ccc(/C=N\NC(=O)c2csnn2)cc1	?	.	?	.	18µM
Cc1cc(Cl)ccc1OCC(O)CNCCc1ccc(S(N)(=O)=O)cc1 (stereo unspecified)	.	.	.	.	.
O=C(c1ccc(Cn2c(=S)[nH]c3cc4c(cc3c2=O)OCO4)cc1)N1CCN(c2ncccn2)CC1	?	.	7.3µM	.	.
CCCCn1nc(C(=O)Nc2ccc(-n3cnnn3)cc2)c2ccccc2c1=O	/	.	7.3µM	/	/
CCCc1cc(=O)[nH]c(SCC(=O)NCCN2C(=O)CSC2=O)n1	/	.	.	/	/
C/C(CC1CC(C)(C)OC1=O)=N\NC(N)=S (stereo unspecified)	?	.	.	.	?
O=C(NN=C1CCCCCC1)c1ccc(Cl)s1	?	.	.	.	12.6µM
COc1cc2c(cc1OC)CN(c1nc(CN3CCCCC3)nc3sc4c(c13)CCCC4)CC2	11.2µM	.	23.1µM	.	?
CC(C)ON([C@@H](C(=O)NO)C(C)C)S(=O)(=O)c1ccc(-c2ccccc2)cc1	/	.	/	/	/
Cc1ccc(N(CC(=O)NC2CCCC2)C(=O)CNC(=O)c2cccs2)cc1C	.	.	.	.	.
O=C(CNC(=O)c1ccc2c(c1)OCO2)N/N=C/c1cc(Br)ccc1O	20µM	.	.	.	?
CC1CCN(S(=O)(=O)c2ccc(C(=O)N3CCCC3C(=O)O)cc2)CC1 (stereo unspecified)	/	.	.	/	/
c1ccc(-c2nc(SCc3nc4ccccc4[nH]3)c3oc4ccccc4c3n2)cc1	/	.	?	/	/
O=C(NCCC(=O)N1CCN(S(=O)(=O)c2ccc(Cl)cc2)CC1)Nc1ccccc1	/	.	.	/	/
COc1ccc(Cl)cc1NC(=S)N(CCCN1CCOCC1)Cc1cn(C)c2ccccc12	13µM	.	.	.	?
O=Nc1ccc(NOC(=O)c2ccccc2Br)cc1	?	.	.	.	?
COC(=O)N1CCC2(CC1)CCN(c1cccc(-c3ccccc3)c1)CC2	?	/	/	.	.
CC(=O)c1c(C(C)=O)c(C)n(-c2cccc([N+](=O)[O-])c2)c1C	.	.	.	.	.
